One test concerns Escherichia coli IAI1. The test is described as follows: growth AUC relative to DMSO control (median of replicates) (fraction); higher = more growth (less inhibition), active = hit call of the paper. Conditions: 20 µM; 24 h;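 active = AUC reduced over 20% with Padj below 0.05 in at least 2 of 3 replicates; inactive = otherwise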. An outline of the steps: (§1)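 Starting at OD600 0.05, gut bacterial monocultures in mGAM were grown anaerobically at 37 °C with 20 µM compound (1% DMSO) under pierced gas-permeable seals. OD600 was read every hour for 24 h, and the lowest OD of each curve was set to 0. Area under the growth curve was normalised to the plate median of solvent-only wells, or to row and column medians on the industrial chemical plate, and the median of three biological replicates grown on separate days is given.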
As for `CN(C)C(=O)Nc1ccc(Cl)c(Cl)c1`, the “growth AUC” value was 0.963 (inactive).
Consider `CCOC(=O)C1CC(=O)C(=C(O)C2CC2)C(=O)C1` (stereo not drawn), for which the “growth AUC” value is 1.01 (inactive).
`COC(=O)C(C)Oc1ccc(Cl)cc1C` (stereo not drawn): the “growth AUC” value is 1 (inactive).
On the same count and under the same terms, the result for `FC(F)(F)C(=NOCC1OCCO1)c1ccc(Cl)cc1` reads 1.04 (inactive); that for `NC(=S)Nc1cccc2ccccc12`, 0.959 (inactive); that for `CC(C)c1cc(Oc2ccccc2)cc(C(C)C)c1NC(=S)NC(C)(C)C`, 1.01 (inactive).
Still for that read-out and setting: for `O=[N+](Nc1ccccc1)c1ccccc1` the value was 0.955 (inactive).
As to `Cc1[nH]n(C)c(=O)c1C(=O)c1ccc(C(F)(F)F)cc1S(C)(=O)=O`, the “growth AUC” value was 1.08 (inactive).
With `O=C=NC1CCC(CC2CCC(N=C=O)CC2)CC1` (stereo not drawn), the “growth AUC” value was 1.03 (inactive).
On the same count and under the same terms, the result for `CCc1cccc(C)c1N(COC(C)C)C(=O)CCl` reads 1.01 (inactive); that for `O=C(Nc1ccc(Cl)cc1C(O)c1ccccc1)c1ccncc1` (stereo not drawn), 0.958 (inactive).
For the compound `CNC(=O)Nc1nc2ccccc2s1`, the “growth AUC” value was 0.984 (inactive).
The same measure, in the same setting: for `CC(C)CNC(=O)N1CCNC1=O` the value was 1.02 (inactive).
With `C/C=C/C(=O)Oc1c(C(C)CCCCCC)cc([N+](=O)[O-])cc1[N+](=O)[O-]` (mixture of isomers), the “growth AUC” value was 0.985 (inactive).
On the same count and under the same terms, the result for `CCOC(=O)NCCOc1ccc(Oc2ccccc2)cc1` reads 0.976 (inactive).
Take `NC(=O)Cc1cccc2ccccc12`: the “growth AUC” value was 1.01 (inactive).
Take `NS(=O)(=O)[O-].[NH4+]`: the “growth AUC” value is 1.02 (inactive).
On the same count and under the same terms, the result for `COC(=O)c1ccc(C(=O)OC)cc1` reads 0.989 (inactive); that for `Nc1cc(Cl)nc(C(=O)O)c1Cl`, 1.02 (inactive); that for `CCc1cccc(C)c1N(C(=O)C(=O)O)[C@@H](C)C(=O)O`, 0.988 (inactive).
The same measure, in the same setting: the result for `O=S(=O)(Oc1ccc(Cl)cc1)c1ccccc1` reads 0.967 (inactive).
In the case of `Oc1ccc2nc(-c3cscn3)[nH]c2c1`, the “growth AUC” value is 0.974 (inactive).
In the case of `COC(=O)c1csc(C)c1S(=O)(=O)NC(=O)n1nc(OC)n(C)c1=O`, the “growth AUC” value is 0.971 (inactive).
The same measure, in the same setting: for `CCCCOCN(C(=O)CS(=O)(=O)[O-])c1c(CC)cccc1CC.[Na+]` the value was 0.991 (inactive).
Still for that read-out and setting: for `O.O.O=[N+]([O-])c1ccc([O-])cc1.[Na+]` the value was 1.01 (inactive); for `COCC(=O)N(c1c(C)cccc1C(=O)O)C(C)C(=O)O` (stereo not drawn), 0.978 (inactive); for `O=C(O)COc1ccc(Cl)cc1CO`, 1.01 (inactive).
The same measure, in the same setting: for `CCOc1ccc2c(c1)C(C)=CC(C)(C)N2` the value was 0.986 (inactive); for `CC(C)CCCCCOC(=O)C(C)Oc1ccc(Cl)cc1Cl` (stereo not drawn), 1.02 (inactive).
`[S]`: the “growth AUC” value is 0.963 (inactive).
Consider `CCCC(C)(C)C(=O)Nc1ccc(Cl)cc1`, for which the “growth AUC” value is 1.01 (inactive).
On the same count and under the same terms, for `CSc1nnc(C(C)(C)C)c(=O)n1/N=C/C(C)C` the value was 0.979 (inactive); for `O=C(O)CCCc1c[nH]c2ccccc12`, 0.962 (inactive).
For `C=C1C[C@]23C[C@@]1(O)CC[C@H]2[C@@]12C=C[C@H](O)[C@@](C)(C(=O)O1)[C@H]2[C@@H]3C(=O)O`, the “growth AUC” value is 1.01 (inactive).
The same measure, in the same setting: for `Nc1ccc(S(=O)(=O)Nc2nccs2)cc1` the value was 0.968 (inactive); for `CCCCCCCCCC[N+](C)(C)Cc1ccccc1.[Cl-]`, 0.969 (inactive); for `CN1CCC[C@H]1c1cccnc1`, 1.01 (inactive).
Still for that read-out and setting: for `O=C1NCCN1` the value was 1.06 (inactive); for `O=C(O)COc1cccc(Cl)c1Cl`, 1.01 (inactive).

In the next test the test system is Eubacterium rectale. Described as above. Particulars: 20 µM; 24 h. A digest of the protocol: as §1
For the compound `CN(C)C(=O)Nc1ccc(Cl)c(Cl)c1`, the “growth AUC” value was 0.978 (inactive).
Still for that read-out and setting: for `CCOC(=O)C1CC(=O)C(=C(O)C2CC2)C(=O)C1` (stereo not drawn) the value was 0.961 (inactive); for `COC(=O)C(C)Oc1ccc(Cl)cc1C` (stereo not drawn), 0.997 (inactive).
Still for that read-out and setting: for `FC(F)(F)C(=NOCC1OCCO1)c1ccc(Cl)cc1` the value was 1.06 (inactive).
`NC(=S)Nc1cccc2ccccc12`: the “growth AUC” value was 1.03 (inactive).
Same read-out and setting: for `CC(C)c1cc(Oc2ccccc2)cc(C(C)C)c1NC(=S)NC(C)(C)C` the value was 0.45 (active).
The same measure, in the same setting: for `O=[N+](Nc1ccccc1)c1ccccc1` the value was 0.921 (inactive); for `Cc1[nH]n(C)c(=O)c1C(=O)c1ccc(C(F)(F)F)cc1S(C)(=O)=O`, 0.972 (inactive).
Same read-out and setting: the result for `O=C=NC1CCC(CC2CCC(N=C=O)CC2)CC1` (stereo not drawn) reads 0.973 (inactive); that for `CCc1cccc(C)c1N(COC(C)C)C(=O)CCl`, 1.04 (inactive); that for `O=C(Nc1ccc(Cl)cc1C(O)c1ccccc1)c1ccncc1` (stereo not drawn), 1.12 (inactive).
With `CNC(=O)Nc1nc2ccccc2s1`, the “growth AUC” value is 1.03 (inactive).
As for `CC(C)CNC(=O)N1CCNC1=O`, the “growth AUC” value was 1.02 (inactive).
Same read-out and setting: for `C/C=C/C(=O)Oc1c(C(C)CCCCCC)cc([N+](=O)[O-])cc1[N+](=O)[O-]` (mixture of isomers) the value was 0.665 (active); for `CCOC(=O)NCCOc1ccc(Oc2ccccc2)cc1`, 0.956 (inactive).
For `NC(=O)Cc1cccc2ccccc12`, the “growth AUC” value is 0.994 (inactive).
Same read-out and setting: the result for `NS(=O)(=O)[O-].[NH4+]` reads 1.09 (inactive).
Regarding `COC(=O)c1ccc(C(=O)OC)cc1`, the “growth AUC” value was 1 (inactive).
Same read-out and setting: the result for `Nc1cc(Cl)nc(C(=O)O)c1Cl` reads 1.01 (inactive); that for `CCc1cccc(C)c1N(C(=O)C(=O)O)[C@@H](C)C(=O)O`, 1.12 (inactive).
The same measure, in the same setting: the result for `O=S(=O)(Oc1ccc(Cl)cc1)c1ccccc1` reads 0.874 (inactive).
Same read-out and setting: the result for `Oc1ccc2nc(-c3cscn3)[nH]c2c1` reads 1.01 (inactive); that for `COC(=O)c1csc(C)c1S(=O)(=O)NC(=O)n1nc(OC)n(C)c1=O`, 1.11 (inactive).
As to `CCCCOCN(C(=O)CS(=O)(=O)[O-])c1c(CC)cccc1CC.[Na+]`, the “growth AUC” value is 0.975 (inactive).
Consider `O.O.O=[N+]([O-])c1ccc([O-])cc1.[Na+]`, for which the “growth AUC” value is 0.918 (inactive).
Same read-out and setting: the result for `COCC(=O)N(c1c(C)cccc1C(=O)O)C(C)C(=O)O` (stereo not drawn) reads 0.949 (inactive); that for `O=C(O)COc1ccc(Cl)cc1CO`, 1.05 (inactive).
For `CCOc1ccc2c(c1)C(C)=CC(C)(C)N2`, the “growth AUC” value is 1.06 (inactive).
On to `CC(C)CCCCCOC(=O)C(C)Oc1ccc(Cl)cc1Cl` (stereo not drawn), for which the “growth AUC” value was 1.21 (inactive).
On the same count and under the same terms, the result for `[S]` reads 1.04 (inactive); that for `CCCC(C)(C)C(=O)Nc1ccc(Cl)cc1`, 0.958 (inactive).
Same read-out and setting: the result for `CSc1nnc(C(C)(C)C)c(=O)n1/N=C/C(C)C` reads 1.1 (inactive).
For `O=C(O)CCCc1c[nH]c2ccccc12`, the “growth AUC” value is 1.07 (inactive).
Take `C=C1C[C@]23C[C@@]1(O)CC[C@H]2[C@@]12C=C[C@H](O)[C@@](C)(C(=O)O1)[C@H]2[C@@H]3C(=O)O`: the “growth AUC” value was 1.14 (inactive).
Turning to `Nc1ccc(S(=O)(=O)Nc2nccs2)cc1`, the “growth AUC” value was 0.97 (inactive).
Consider `CCCCCCCCCC[N+](C)(C)Cc1ccccc1.[Cl-]`, for which the “growth AUC” value was 0.91 (inactive).
Still for that read-out and setting: the result for `CN1CCC[C@H]1c1cccnc1` reads 0.978 (inactive).
Still for that read-out and setting: the result for `O=C1NCCN1` reads 1.01 (inactive); that for `O=C(O)COc1cccc(Cl)c1Cl`, 1.04 (inactive).

Values taken from the supplement of paper PMC12669032.
